Assay results reported in PubChem BioAssay AID1159580 (chemical genetic matrix, 2015).
The whole screen tested about 5,500 compounds, of which about 2,000 (36%) were called active. About 18% were inconclusive and are not listed. No stated cut-off is given here; in the data, active means normalized growth mostly below about 0.91 (no sharp cut-off); inconclusive means no clear call, values can overlap the other calls; inactive means mostly above about 0.92. The list shows a part of the results.

Assay: chemical genetic growth profiling, strain panel (AID 1159580);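 further: tested at 20 µM; growth read once vehicle control cultures reached saturation at 30 °C; 1 = growth at the plate median or of vehicle wells; lower values mean less growth of the strain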
Details: S. cerevisiae deletion strains, growth OD

Measured: normalized growth

CC(CC(=O)C1OC1(C)C)C1C(=O)CC2(C)C3=CCC4C(C)(C)C(OC5OCC(O)C(O)C5O)CCC45CC35C(O)CC12C (configuration not stated)
inactive: locus YAL021C, strain ccr4, active compounds read low 1.03 | locus YAL026C, strain drs2, active compounds read low 1.01 | locus YAL030W, strain snc1, active compounds read low 1.04 | locus YBL061C, strain skt5, active compounds read low 1.02 | locus YBR009C, strain hhf1, active compounds read low 1.02 | locus YBR023C, strain chs3, active compounds read low 1.01 | locus YBR171W, strain sec66, active compounds read low 1.03 | locus YBR231C, strain swc5, active compounds read low 1.02 | locus YBR279W, strain paf1, active compounds read low 1.02 | locus YCL011C, strain gbp2, active compounds read low 1.02 | locus YCL016C, strain dcc1, active compounds read low 1 | locus YCL061C, strain MRC1, active compounds read low 1.02 | locus YCL069W, strain vba3, active compounds read low 1.01 | locus YCR088W, strain abp1, active compounds read low 1.02 | locus YDL005C, strain med2, active compounds read low 1.03 | locus YDL040C, strain nat1, active compounds read low 1.02 | locus YDR001C, strain nth1, active compounds read low 1.02 | locus YDR069C, strain doa4, active compounds read low 1.03 | locus YDR137W, strain rgp1, active compounds read low 1.04 | locus YDR159W, strain sac3, active compounds read low 1.04 | locus YDR195W, strain ref2 1.01 | locus YDR297W, strain sur2, active compounds read low 1.02 | locus YDR334W, strain swr1, active compounds read low 1.01 | locus YDR335W, strain msn5, active compounds read low 1.02 | locus YDR392W, strain spt3, active compounds read low 1.03 | locus YEL003W, strain gim4, active compounds read low 1.02 | locus YEL037C, strain rad23, active compounds read low 1.04 | locus YEL061C, strain CIN8 (second series), active compounds read low 1.02 | locus YER015W, strain faa2, active compounds read low 1.02 | locus YER016W, strain bim1, active compounds read low 1.02 | locus YER111C, strain swi4, active compounds read low 1.03 | locus YER155C, strain BEM2 (second series), active compounds read low 1.03 | locus YFR010W, strain ubp6, active compounds read low 1.03 | locus YGL167C, strain pmr1, active compounds read low 1.03 | locus YGL173C, strain kem1, active compounds read low 1.02 | locus YGL227W, strain vid30, active compounds read low 1.02 | locus YGL240W, strain doc1, active compounds read low 1.03 | locus YGL253W, strain hxk2, active compounds read low 1.01 | locus YHR013C, strain ard1, active compounds read low 1.08 | locus YHR027C, strain rpn1, active compounds read low 1.02 | locus YHR142W, strain chs7, active compounds read low 1.01 | locus YJL092W, strain hpr5, active compounds read low 1.02 | locus YJL095W, strain BCK1 (second series), active compounds read low 1.03 | locus YJL115W, strain asf1, active compounds read low 1.01 | locus YJL129C, strain trk1, active compounds read low 1.01 | locus YJL154C, strain vps35, active compounds read low 1.02 | locus YJL164C, strain tpk1, active compounds read low 1.01 | locus YJL166W, strain qcr8, active compounds read low 1.02 | locus YJL187C, strain SWE1, active compounds read low 1.02 | locus YKL160W, strain elf1, active compounds read low 1.03 | locus YKR026C, strain gcn3, active compounds read low 1.03 | locus YKR091W, strain srl3, active compounds read low 1.03 | locus YLL001W, strain dnm1, active compounds read low 1.01 | locus YLL026W, active compounds read low 1.02 | locus YLL041C, strain sdh2, active compounds read low 1.01 | locus YLR027C, strain aat2, active compounds read low 1.03 | locus YLR221C, strain rsa3, active compounds read low 1.02 | locus YLR258W, strain gsy2, active compounds read low 1.01 | locus YLR262C, strain YPT6 (second series), active compounds read low 1.05 | locus YLR320W, strain mms22, active compounds read low 1.04 | locus YLR342W, strain FKS1, active compounds read low 1.01 | locus YLR357W, strain rsc2, active compounds read low 1.02 | locus YLR370C, strain arc18, active compounds read low 1.02 | locus YLR384C, strain iki3, active compounds read low 1.02 | locus YML120C, strain ndi1, active compounds read low 1.02 | locus YMR058W, strain fet3, active compounds read low 1.02 | locus YMR125W, strain sto1, active compounds read low 1.03 | locus YMR129W, active compounds read low 1.02 | locus YMR205C, strain PFK2, active compounds read low 1.03 | locus YMR231W, strain pep5, active compounds read low 1.01 | locus YNL071W, strain lat1, active compounds read low 1.01 | locus YNL209W, strain ssb2, active compounds read low 1.02 | locus YNL248C, strain rpa49, active compounds read low 1.02 | locus YNL322C, strain KRE1 (second series), active compounds read low 1.03 | locus YNR049C, strain mso1, active compounds read low 1.02 | locus YOR001W, strain rrp6, active compounds read low 1.02 | locus YOR070C, strain gyp1, active compounds read low 1.01 | locus YOR080W, strain dia2, active compounds read low 1.03 | locus YOR083W, strain WHI5, active compounds read low 1.02 | locus YOR106W, strain vam3, active compounds read low 1.03 | locus YOR265W, strain rbl2, active compounds read low 1.01 | locus YOR270C, strain vph1, active compounds read low 1.02 | locus YOR290C, strain snf2, active compounds read low 1.02 | locus YPL051W, strain arl3, active compounds read low 1.02 | locus YPL078C, strain atp4, active compounds read low 1.02 | locus YPL106C, strain sse1, active compounds read low 1.04 | locus YPL240C, strain hsp82, active compounds read low 1.04
